Consider 17 compounds from PubChem BioAssay (NCATS).

Inconclusive results are not listed. The source holds several records for some structures; these can differ, active in one and inactive in another. Unmarked numbers belong to inactive results. Active and inactive are the calls of the source. The call rests on the fitted dose curve; in most records, active means well fitted curve in the direction sought with a large enough effect; inconclusive means small, poorly fitted or top-dose-only effect, or another doubt; inactive means no such curve, though single readings can be large; an effect the other way counts as inactive or inconclusive.

Assay [1] in a line: Viability qHTS for spleen associated tyrosine kinase inhibitor (SYKi) naive MV4-11 cells (AID 1963823). Further: nearly all actives have a fitted effect of over 40% in size. Further: potency means the concentration at half of the fitted maximal effect. Summed up: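 SYKi-naive MV4-11 AML cells, 500 per well, were exposed to library compounds for 72 hr at 37 C, 5% CO2. Viability was then read by CellTiter-Glo luminescence after 10 min at room temperature.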
The nature of assay [2]: Viability qHTS for spleen associated tyrosine kinase inhibitor (SYKi) drug resistant MV4-11 cells (AID 1963824). Further: nearly all actives have a fitted effect of over 35% in size. Further: potency means the concentration at half of the fitted maximal effect. An outline of the steps: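 SYK-inhibitor-resistant MV4-11 AML cells were seeded at 500 per well onto compound and cultured 72 hours (37 °C, 5% CO2). CellTiter-Glo was then added, and after 10 min at room temperature, luminescence gave viability.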
A short description of assay [3]: Cellular viability qHTS for adrenocortical cancer (ACC) cell line SW-13 (AID 1963989).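 Further: cells grown in serum-free medium with ITS supplement; on the % scale 0 is the no-effect control and ±100 the full control effect; nearly all actives have a fitted effect of over 65% in size.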 Particulars: SW-13 ACC cells viability, CellTiter-Glo, 48 h; activity (max response): stronger effect = lower value. Summed up: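 SW-13 cells in ITS-supplemented serum-free DMEM were plated overnight, then exposed for 48 h at 37C to compound titrations (up to 46 uM final). Viability was read by CellTiter-Glo luminescence; four-parameter logistic fits gave IC50 and efficacy.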

A short description of assay [4]: Cellular viability qHTS for adrenocortical cancer (ACC) cell line NCI-H295R (AID 1963990).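 Further: 0% = DMSO only wells and -100% = full killing with cytotoxic reference compound; nearly all actives have a fitted effect of over 60% in size.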 Summed up:
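Luminescent ATP read-out (CellTiter-Glo, 20 min RT) after 48 h drug exposure of NCI-H295R cells; a titration up to 46 uM final. Data normalized to doxorubicin (100% inhibition) and DMSO (0%); 4-parameter fit gives IC50, max response.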
(In qHTS, concentration-response curves come from the screen itself.)

For the compound `COc1ccc(C[C@H](N)C(=O)N[C@@H]2[C@H](O)[C@H](n3cnc4c(N(C)C)ncnc43)O[C@@H]2CO)cc1`, the Potency in assay [1] and in assay [2] was 0.184 µM (active) in each case.
With `CC1(C(=O)O)CCCC2(C)C3CCC4CC3(CCC12)CC4(O)CO` (stereo not drawn), the Potency entry in assay [1] was “inactive”.
On to `C=C1C[C@H](O)[C@@H](O)[C@@]2(C)C1[C@@H](O)[C@H]1OC(=O)C3[C@@H](C)[C@@H](O)[C@H](O)C2[C@]31C` (stereo partly drawn), for which the Potency entry in assay [1] and in assay [2] was “inactive” throughout.
With `C=C(NC(=O)C(=C)NC(=O)c1csc(C2=NC3c4csc(n4)C4NC(=O)c5csc(n5)C(C(C)(O)C(C)O)NC(=O)C5CSC(=N5)/C(=C/C)NC(=O)C(C(C)O)NC(=O)c5csc(n5)C3(CC2)NC(=O)C(C)NC(=O)C(=C)NC(=O)C(C)NC(=O)C(C(C)CC)NC2C=Cc3c(C(C)O)cc(nc3C2O)C(=O)OC4C)n1)C(N)=O` (stereo not drawn), the Potency in assay [1] is 1.3 µM (active); in assay [2], 0.58 µM (active).
As for `COC(=O)C1=C(C)NC(C)=C(C(=O)OCCN(C)Cc2ccccc2)C1c1cccc([N+](=O)[O-])c1` (stereo not drawn), the Potency in assay [1] is 11.9 µM (active).
As to `C=C1CC[C@@H]2[C@](C)(CO[C@@H]3O[C@H](CO)[C@@H](O)[C@H](O)[C@H]3O)CCC[C@@]2(C)[C@@H]1CCC1=CCOC1=O`, in assay [1], the Potency entry was “inactive”.
On to `CC[C@H](Nc1ncnc2nc[nH]c12)c1nc2cccc(F)c2c(=O)n1-c1ccccc1`, for which, in assay [1], the Potency was 0.332 µM (active) and the viability (% of control) was 57.2% [at 9.25 µM]. Further, in assay [2], the viability, % of control was 61.7% [at 9.25 µM]. In assay [3], the activity (max response) is -2.88%. The Potency entry in assay [4] was “inactive”.
As to `C=C[C@@]12COC(=O)C(=C)C1[C@@H](O)[C@H](C(=C)C(=O)OC)[C@@H](OC(=O)C(=C)CO)C2` (stereo partly drawn), the Potency in assay [1] is 1.78 µM (active); in assay [2] it was 1.59 µM (active).
Regarding `C=CC(C)(O)CC/C=C(/C)COC(=O)C(C)C1CCC(C)(C=C)O1` (stereo not drawn), the Potency result in assay [1] was “inactive”.
As to `C=C1C2(CCC(=O)OC2(C)C)CC(OC(=O)/C(C)=C/C)C2(C)C13OC14C(=O)OC(C)(C(=O)C12C(=O)OC4C)C3OC(C)=O` (stereo not drawn), the Potency result in assay [1] was “inactive”.
With `C[C@@H]1O[C@@H](OC[C@H]2O[C@@H](OCCc3ccccc3)[C@H](O)[C@@H](O)[C@@H]2O)[C@H](O)[C@H](O)[C@H]1O`, the Potency entry in assay [1] and in assay [2] was “inactive” each time.
As for `CC(=O)OCC1OC(O[C@H]2CC[C@]34C[C@]35CC(O)[C@]3(C)[C@@H]([C@H](C)CC/C=C(\C)C(=O)O)C(O)C[C@@]3(C)C5CC[C@H]4C2(C)C)C(O)C(O)C1OC1OCC(O)C(O)C1O` (stereo partly drawn), the viability (% of control) in assay [1] is 62.3% [at 9.25 µM]. The viability, % of control in assay [2] is 79.7% [at 9.25 µM].
`C[C@@H]1C[C@H]2O[C@@H]2/C=C\C=C\C(=O)Cc2c(Cl)c(O)cc(O)c2C(=O)O1`: the results for the Potency in assay [1] and in assay [2] were 0.0321 µM (active) and 0.0718 µM (active), respectively. The viability (% of control) in assay [1] is 9.93% [at 9.25 µM].
Take `CC1(C)CC2C(O)c3cocc3CC(C)(O)C2C1` (stereo not drawn): the Potency entry in assay [1] and in assay [2] was “inactive” throughout.
As to `COc1cc(C(=O)OC[C@@]2(O)CO[C@@H](O[C@H]3[C@H](Oc4ccc(O)cc4)O[C@H](CO)[C@@H](O)[C@@H]3O)[C@@H]2O)cc(OC)c1O`, the Potency entry in assay [1] and in assay [2] was “inactive” each time.
As to `CC1(C)[C@@H](O)CC[C@]2(C)[C@H]3CC=C4[C@@H]5C[C@](C)(C(=O)O)CC[C@]5(C)CC[C@@]4(C)[C@]3(C)CC[C@@H]12`, the Potency entry in assay [1] and in assay [2] was “inactive” each time.
Take `Nc1ncnc2c1c(I)cn2[C@@H]1C[C@H](N)[C@@H](O)[C@H]1O`: the results for the Potency in assay [1] and in assay [2] were 2.91 µM (active) and 6.51 µM (active), respectively.
